Data: the supplement of paper PMC6555819

Experiments:
Assay in all cases: PBM binding z-score (relative to random genomic background probes); higher = stronger binding; sequences stand for … in GC…GCGATTGACAGCGTAGAATGAAGG
[1] = tested on: FXR:RXRa (NR concentration 270 nM, RXRa partner concentration 90 nM)
Procedure, shortened: (§1)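 Probes were double-stranded and carried 34-nt variable regions with direct-repeat seeds, single-nucleotide variants, half-site ablations and random human genomic background sequences, printed on custom Agilent 4×180K protein-binding microarrays. Arrays were incubated 1 h with ligand-free nuclear receptor dimers in PBS pH 7.4, 2% milk, 0.02% Triton X-100, 1 mM DTT, 0.2 mg/mL BSA and 0.4 mg/ml salmon testes DNA. Antibodies against each partner (one per run) detected binding, and scanned fluorescence was regression-normalized. Binding z-scores use the random background probes as reference.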

[2] = tested on: LXRa:RXRa (NR concentration 270 nM, RXRa partner concentration 90 nM)
Procedure, shortened: as §1

[3] = tested on: LXRa homodimer (NR concentration 270 nM)
Procedure, shortened: as §1

[4] = tested on: LXRb:RXRa (NR concentration 270 nM, RXRa partner concentration 90 nM)
Procedure, shortened: as §1

[5] = tested on: LXRb homodimer (NR concentration 270 nM)
Procedure, shortened: as §1

[6] = tested on: PPARa:RXRa (NR concentration 270 nM, RXRa partner concentration 90 nM)
Procedure, shortened: as §1

[7] = tested on: PPARg:RXRa (NR concentration 180 nM, RXRa partner concentration 90 nM)
Procedure, shortened: as §1

[8] = tested on: PPARg:RXRa 270nM:90nM, anti-RXR (NR concentration 270 nM, RXRa partner concentration 90 nM)
Procedure, shortened: as §1

[9] = tested on: PPARg:RXRa 30nM:10nM, anti-RXR (NR concentration 30 nM, RXRa partner concentration 10 nM)
Procedure, shortened: as §1

[10] = tested on: PPARg:RXRa 90nM:30nM, anti-RXR (NR concentration 90 nM, RXRa partner concentration 30 nM)
Procedure, shortened: as §1

[11] = tested on: PPARg:RXRa DBDmut IVT, anti-RXR (DBD mutation: RXRa K156A/R161A, NR concentration 270 nM, RXRa partner concentration 90 nM)
Procedure, shortened: as §1

[12] = tested on: PPARg:RXRa IVT, anti-PPARg (NR concentration 270 nM, RXRa partner concentration 90 nM)
Procedure, shortened: as §1

[13] = tested on: PPARg DBDmut:RXRa IVT, anti-PPARg (DBD mutation: PPARg1 K132A/R137A, NR concentration 270 nM, RXRa partner concentration 90 nM)
Procedure, shortened: as §1

[14] = tested on: PPARg DBDmut IVT, anti-PPARg (DBD mutation: PPARg1 K132A/R137A, NR concentration 270 nM)
Procedure, shortened: as §1

[15] = tested on: PPARg homodimer (NR concentration 180 nM)
Procedure, shortened: as §1

[16] = tested on: PXR:RXRa (NR concentration 270 nM, RXRa partner concentration 90 nM)
Procedure, shortened: as §1

[17] = tested on: PXR homodimer (NR concentration 270 nM)
Procedure, shortened: as §1

[18] = tested on: RARa:RXR (NR concentration 270 nM, RXRa partner concentration 90 nM)
Procedure, shortened: as §1

[19] = tested on: RARa homodimer (NR concentration 270 nM)
Procedure, shortened: as §1

[20] = tested on: RARb:RXRa (NR concentration 270 nM, RXRa partner concentration 90 nM)
Procedure, shortened: as §1

Row | Sequence | PBM binding z-score [1] | PBM binding z-score [2] | PBM binding z-score [3] | PBM binding z-score [4] | PBM binding z-score [5] | PBM binding z-score [6] | PBM binding z-score [7] | PBM binding z-score [8] | PBM binding z-score [9] | PBM binding z-score [10] | PBM binding z-score [11] | PBM binding z-score [12] | PBM binding z-score [13] | PBM binding z-score [14] | PBM binding z-score [15] | PBM binding z-score [16] | PBM binding z-score [17] | PBM binding z-score [18] | PBM binding z-score [19] | PBM binding z-score [20]
1 | TCGAGTAGGTTACCAATAGGGCATTCAGCTTTCT | 0.215 | 2.16 | -0.0808 | 0.671 | -1.16 | 1.36 | 0.697 | 1.32 | 1.08 | 1.1 | 3.28 | 2.9 | -0.0313 | 0.193 | -0.151 | 0.391 | -0.656 | 0.441 | -0.367 | 1.08
2 | GCGACTGGGGCAGCAGCAGGTTACCATAACTTAA | -0.536 | -0.657 | -0.621 | -0.287 | -1.12 | 0.405 | 0.4 | -0.0757 | -0.451 | -0.719 | 3.5 | 2.23 | -1.15 | -0.983 | -0.687 | -0.502 | -0.939 | -0.19 | -0.8 | 0.608
3 | TAGCGTAGGTCATGGGCCAGTATACCACGCGAAC | 4.78 | 3.98 | 0.0742 | 2.68 | -0.458 | 4.58 | 3.92 | 4.08 | 1.41 | 2.88 | 0.846 | 2.41 | -0.196 | 0.0667 | 0.862 | 2.19 | -0.726 | 3.4 | -0.444 | 3.9
4 | CCTGCTAGGTCATGATCAGCTAATCTACAGTATG | 3.25 | 2.63 | 0.02 | 1.94 | -0.0541 | 3.31 | 2.28 | 2.56 | 0.674 | 1.56 | 4.52 | 3.32 | 0.5 | 0.49 | 0.98 | 1.19 | -0.328 | 2.08 | 0.216 | 3.7
5 | AGAACGAGGGCACGCTGATTTGATAGCAGAGTAG | 0.707 | 0.541 | -0.464 | 0.172 | -0.795 | 2.31 | 2.24 | 1.79 | 0.45 | 1.1 | 4.06 | 4.09 | 0.567 | -0.124 | 0.292 | 0.514 | -0.166 | 1 | -0.142 | 2.67
6 | ATCTCTAGGTAAGACTCAGTTCAGTGACGAACGC | 0.592 | 0.636 | 0.724 | 0.467 | 0.883 | 0.279 | 0.47 | 0.379 | 0.0999 | 0.176 | 2.2 | 1.36 | 0.803 | 0.863 | 0.854 | 1.11 | 2.01 | 0.642 | 1.18 | 0.528
7 | CAGCCTAGGTCAGGGCCAGTTTAGGAGGAACGTT | 2.04 | 1.26 | -0.426 | 0.837 | -1.02 | 2.13 | 0.55 | 0.962 | -0.489 | 0.124 | 1.5 | 1.79 | -1.02 | -1.5 | 0.437 | 1.03 | -0.16 | 1.32 | -0.133 | 3.41
8 | TAATATAGGTAAAAGGTGAAAGTCGGTGTGGTAA | 1.84 | 2.01 | 0.364 | 2.04 | 0.134 | 6.16 | 10.5 | 9.06 | 9.53 | 10.1 | 7.05 | 6.22 | 2.17 | 1.62 | 2.02 | 1.8 | 0.982 | 3.16 | 1.75 | 1.94
9 | TCTGCTAGGTCAGTTGGTCACCTAACGAGCTGCC | 1.06 | 0.728 | -0.345 | 0.685 | 0.632 | 1.69 | 1.03 | 2.1 | 1.38 | 1.75 | 2.8 | 3.77 | 1.37 | 0.817 | 0.461 | 0.216 | -0.932 | 0.734 | -1.21 | 3.44
10 | ACTAGCAGGCCAAGTTTGGATCACTCAAACAAAG | -0.476 | -0.653 | -0.239 | -0.541 | -0.521 | -0.385 | 0.154 | -0.662 | -0.693 | -0.835 | 0.238 | 0.181 | -0.895 | -0.495 | -0.574 | -0.494 | -0.612 | -0.608 | -0.518 | 0.165
11 | CAAACTAGTTCAAAGGTCAAAGTCGAGCCAACCA | 7.5 | 6.94 | 5.57 | 6.5 | 2.97 | 7.02 | 11 | 9.72 | 11.8 | 11.7 | 3.06 | 5.87 | 1.03 | 1.34 | 6.05 | 6.85 | 3.08 | 8.58 | 3.93 | 5.27
12 | TTACCAAGGTAAAGGTCGTTGATCCCTCTGTAGA | 3.54 | 3.56 | 0.635 | 2.91 | -0.332 | 4.13 | 6.84 | 7.33 | 5.9 | 7.74 | 0.8 | 3.8 | 1.13 | 0.564 | 1.72 | 2.59 | 0.148 | 2.98 | -0.24 | 2.14
13 | GGAACGAGGGGAAGTTGATAGCAGAGTTTGATGG | 0.0996 | -0.26 | -0.307 | -0.0221 | -0.185 | 0.0181 | 0.515 | 0.29 | -0.0775 | 0.258 | 1.12 | 0.62 | 0.337 | 0.547 | 0.593 | 0.111 | 0.308 | -0.228 | 0.391 | 0.243
14 | CTCGACAGGTCGTGCTCAGGTGAGTATACCAAAC | 0.806 | 0.431 | -0.39 | 0.643 | -0.717 | 1.59 | 0.0674 | 0.515 | -0.386 | -0.107 | 0.245 | 0.534 | -0.84 | -0.0221 | 0.723 | 0.437 | -0.328 | 1.08 | -0.81 | 1.42
15 | CAAACTAGGTCACCGGAAGGTCAAATTCCGCATG | 6.25 | 6.28 | 5.9 | 5.82 | 1.95 | 6.06 | 9.94 | 8.01 | 6.22 | 7.81 | 8.5 | 8.8 | 3.05 | 2.87 | 7.39 | 6.11 | 2.46 | 7.62 | 3.35 | 5.12
